Data reported in the supplement of paper PMC12808144.
A number with no mark means an inactive call.

What follows are compounds tested on Mel-DCC-11 (assay: cell viability relative to DMSO control (fraction of DMSO control); higher = less cytotoxic, active = 0.5 or less). Conditions: 1 µM; 120 h.
How it was run: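 Patient-derived Mel-DCC-11, its resistant subline Mel-DCC-11-R (alone and with 8 µM of its selecting drug) and NHEM-hTERT immortalized melanocytes were exposed for 120 h to 315 approved anti-cancer drugs at 1 µM in duplicate. Luminescence was read with ATPlite 1step. Viability was normalised to vehicle controls and averaged over duplicates.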

| Structure (SMILES) | cell viability |
| --- | --- |
| C#Cc1cccc(Nc2ncnc3cc(OCCOC)c(OCCOC)cc23)c1 [Erlotinib] | 1.26 |
| N.N.O=C([O-])C[O-].[Pt+2] [Nedaplatin] | 1.19 |
| S=c1nc[nH]c2nc[nH]c12 [Mercaptopurine] | 0.611 |
| C=CC(=O)Nc1cccc(Nc2nc(Nc3ccc(N4CCN(C(C)=O)CC4)cc3OC)ncc2C(F)(F)F)c1 [Rociletinib] | 0.95 |
| CC(/C=C/C=C(\C)C(=O)O[C@@H]1O[C@H](CO[C@@H]2O[C@H](CO)[C@@H](O)[C@H](O)[C@H]2O)[C@@H](O)[C@H](O)[C@H]1O)=C\C=C\C=C(C)\C=C\C=C(/C)C(=O)O[C@@H]1O[C@H](CO[C@@H]2O[C@H](CO)[C@@H](O)[C@H](O)[C@H]2O)[C@@H](O)[C@H](O)[C@H]1O [Crocin] | 1.28 |
| Nc1nc(=O)c2c([nH]1)NCC(CNc1ccc(C(=O)N[C@@H](CCC(=O)[O-])C(=O)[O-])cc1)N2C=O.[Ca+2] (stereo partly specified) [Calcium folinate] | 5.03 |
| O=c1ccn([C@@H]2O[C@H](CO)[C@@H](O)[C@H]2O)c(=O)[nH]1 [Uridine] | 1.11 |
| CC[C@]1(O)C[C@H]2CN(CCc3c([nH]c4ccccc34)[C@@](C(=O)OC)(c3cc4c(cc3OC)N(C=O)[C@H]3[C@@](O)(C(=O)OC)[C@H](OC(C)=O)[C@]5(CC)C=CCN6CC[C@]43[C@@H]65)C2)C1.O=S(=O)(O)O [Vincristine sulfate] | 0.517 |
| NC(=O)NO [Hydroxyurea] | 0.899 |
| CC1(C)O[C@H]2CC(=O)OC[C@]23[C@H]2CC[C@@]4(C)[C@H](c5ccoc5)OC(=O)[C@H]5O[C@]54[C@]2(C)C(=O)C[C@@H]13 [Limonin] | 1.1 |
| Nc1ccn([C@@H]2O[C@H](CO)[C@@H](O)[C@@H]2O)c(=O)n1 [Cytarabine] | 0.87 |
| CO[C@H]1C(=O)[C@]2(C)[C@@H](OC)C[C@H]3OC[C@@]3(OC(C)=O)[C@H]2[C@H](OC(=O)c2ccccc2)[C@]2(O)C[C@H](OC(=O)[C@H](O)[C@@H](NC(=O)OC(C)(C)C)c3ccccc3)C(C)=C1C2(C)C [Cabazitaxel] | 0.81 |
| CCCCc1nc2cc(/C=C/C(=O)NO)ccc2n1CCN(CC)CC [Pracinostat] | 1.1 |
| CNNCc1ccc(C(=O)NC(C)C)cc1.Cl [Procarbazine hydrochloride] | 1.18 |
| Nc1nc(=O)c2c([nH]1)NC[C@H](CNc1ccc(C(=O)N[C@@H](CCC(=O)[O-])C(=O)[O-])cc1)N2C=O.[Ca+2] [Calcium Levofolinate] | 5.5 |
| COC(=O)c1cc(OC)c2c(c1-c1c(CO)cc(OC)c3c1OCO3)OCO2 [Bicyclol] | 1.13 |
| O=C(Nc1c(Cl)cncc1Cl)c1ccc(OC(F)F)c(OCC2CC2)c1 [Roflumilast] | 1.34 |
| CCc1ccc(CCOc2ccc(CC3SC(=O)NC3=O)cc2)nc1.Cl (stereo unspecified) [Pioglitazone hydrochloride] | 0.8 |
| C.CCN(CC)CCCC(C)Nc1ccnc2cc(Cl)ccc12.O=P(O)(O)O.O=P(O)(O)O (stereo unspecified) [Chloroquine diphosphate] | 1.06 |
| CN(C)c1nc(N(C)C)nc(N(C)C)n1 [Altretamine] | 0.88 |
| CN(Cc1cnc2nc(N)nc(N)c2n1)c1ccc(C(=O)N[C@@H](CCC(=O)O)C(=O)O)cc1 [Methotrexate] | 1.04 |
| Nc1ccccc1NC(=O)c1ccc(CNc2nccc(-c3cccnc3)n2)cc1 [Mocetinostat] | 0.976 |
| COc1cc2nccc(Oc3ccc(NC(=O)Nc4cc(C)on4)c(Cl)c3)c2cc1OC [Tivozanib] | 1.13 |
| Cc1nc(Nc2ncc(C(=O)Nc3c(C)cccc3Cl)s2)cc(N2CCN(CCO)CC2)n1 [Dasatinib] | 1.25 |
| COc1cc2nccc(Oc3ccc(NC(=O)C4(C(=O)Nc5ccc(F)cc5)CC4)cc3)c2cc1OC.O=C(O)C[C@H](O)C(=O)O | 0.93 |
| CC[C@@H](CO)NCCN[C@@H](CC)CO.Cl.Cl [Ethambutol dihydrochloride] | 0.966 |
